For orientation: AC50 means the concentration at which the activity in the assay is half-maximal.

The text below walks through data of PubChem BioAssay (EPA / NIEHS).

Results filed as inconclusive are left out. Calls of active or inactive are those of the source. Rule for the calls, unless noted: active = hit-call score of the fitted dose curve at least 0.9, where 1 is the maximum; inactive = score below 0.9.

A short description of test [1]: ATG_NFI_CIS: Attagene CIS-FACTORIAL HepG2 Assay for human Nuclear Factor I (NFI) (AID 2282989). As to conditions: HepG2 cis-regulatory reporter, NFI response element transcription; actives raise or lower the signal. The essentials:
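Read-out: reporter mRNA via RT-PCR plus capillary electrophoresis with fluorescence detection. Transiently transfected HepG2 (endogenous TF activity on cis promoters), 24 h compound exposure; gain or loss of signal fitted against DMSO.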

Test [2] deals with Myc proto-oncogene protein (Homo sapiens) (UniProt P01106). Put plainly: ATG_Myc_CIS: Attagene CIS-FACTORIAL HepG2 Assay for human Myelocytomatosis (Myc) Proto-Oncogene Transcription Factor (AID 2282990). As to conditions: HepG2, Attagene cis-reporter transcription factor activity; actives raise or lower the signal. The essentials:
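After 24 h chemical treatment of HepG2 cells carrying multiplexed cis-regulated reporter constructs, reporter transcripts quantified by RT-PCR and capillary electrophoresis of fluorescent fragments. Gain or loss fitted against DMSO baseline.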

The nature of test [3]: ATG_NRF2_ARE_CIS: Attagene CIS-FACTORIAL HepG2 Assay for human Nuclear Factor Erythroid 2 Related Factor 2 (NFR2) response to Antioxidant Response Elements (ARE) (AID 2282992).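 For AC50: reporter mRNA level measured by RT-PCR and capillary electrophoresis fluorescence.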 As to conditions: HepG2 Attagene ARE/NRF2 reporter, transcription factor activity; actives raise or lower the signal. The essentials: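 Transient MRTU transfection of HepG2; 24 h compound exposure; TriZol RNA, RT with oligo(dT), PCR, 6-FAM primer extension, HpaI cut, CE. Bidirectional fit vs DMSO.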

The target in test [4] is Cellular tumor antigen p53 (Homo sapiens) (UniProt P04637). Put plainly: ATG_p53_CIS: Attagene CIS-FACTORIAL HepG2 Assay for human p53 Transcription Factor (AID 2282994). As to conditions: HepG2 p53 cis-element reporter, Attagene mRNA; actives raise or lower the signal. In a few lines:
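HepG2, transient MRTU transfection (cis promoter elements, endogenous TFs); 24 h dosing; RNA isolation, RT-PCR, 6-FAM primer extension, HpaI digest, CE fluorescence; bidirectional fit vs DMSO.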

Test [5] deals with human Peroxisome Proliferator-activated Receptor alpha (PPARa), PPARA (gene 5465) (UniProt Q07869). Put plainly: ATG_PPARa_TRANS: Attagene TRANS-FACTORIAL HepG2 Assay for human Peroxisome Proliferator-activated Receptor alpha (PPARa) (AID 2283001; active = hit-call score of the fitted dose curve at least 0.9, where 1 is the maximum). In a few lines:
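Read-out is fluorescence of reporter cDNA fragments resolved by capillary electrophoresis after RT-PCR. Human HepG2 liver cells carried transfected PPARa-Gal4 chimera and GAL4-UAS reporter units, treated 24 h; activity scored as increase over DMSO.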

Test [6] deals with Peroxisome proliferator-activated receptor gamma (Homo sapiens) (UniProt P37231). Put plainly: ATG_PPARg_TRANS: Attagene TRANS-FACTORIAL HepG2 Assay for human Peroxisome Proliferator-activated Receptor-gamma (PPARg) (AID 2283007; active = hit-call score of the fitted dose curve at least 0.9, where 1 is the maximum). In a few lines:
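Chimeric NR-Gal4 transactivation is measured in transiently transfected HepG2 cells by reporter mRNA induction at 24 h. Detection uses RT-PCR with fluorescent labelling and capillary electrophoresis; DMSO defines baseline.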

Test [7] deals with Nuclear receptor subfamily 1 group I member 2 (Homo sapiens) (UniProt O75469). Kind of test: ATG_PXR_TRANS: Attagene TRANS-FACTORIAL HepG2 Assay for human Pregnane X Receptor (PXR) (AID 2283008; active = hit-call score of the fitted dose curve at least 0.9, where 1 is the maximum). The essentials: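 Read-out is fluorescence of labelled reporter cDNA fragments separated by capillary electrophoresis after RT-PCR and HpaI digestion. Source: HepG2 cells carrying PXR-GAL4/UAS reporter constructs, treated 24 h; activity fitted upward relative to DMSO.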

For test [8], the target named is human RAR-related Orphan Receptor gamma (RORg), RORC (gene 6097) (UniProt P51449). Kind of test: ATG_RORg_TRANS: Attagene TRANS-FACTORIAL HepG2 Assay for human RAR-related Orphan Receptor gamma (RORg) (AID 2283011; active = hit-call score of the fitted dose curve at least 0.9, where 1 is the maximum). The essentials: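 First, HepG2 liver cells were transfected with GAL4-UAS-driven reporter constructs and the RORg-Gal4 fusion. Next, they were treated with chemical for 24 h. Finally, reporter mRNA was quantified by RT-PCR and capillary electrophoresis, with upward activity fitted against DMSO.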

A short description of test [9]: ATG_NF_kB_CIS: Attagene CIS-FACTORIAL HepG2 Assay for human Nuclear Factor Kappa B (NF-kB) (AID 2282991). As to conditions: HepG2 Attagene cis-factorial NF-kB reporter mRNA; actives raise or lower the signal. The essentials:
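DMSO served as negative control and baseline for bidirectional curve fitting. Transiently transfected HepG2 cells were dosed for 24 h, then reporter transcripts were measured by RT-PCR with capillary electrophoresis detection.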

A short description of test [10]: ATG_Oct_MLP_CIS: Attagene CIS-FACTORIAL HepG2 Assay for human Octamer-Binding Transcription Factor (Oct) (AID 2282993). As to conditions: HepG2 Attagene cis-factorial Oct reporter, mRNA; actives raise or lower the signal. In a few lines: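 Read-out: reporter mRNA via RT-PCR plus capillary electrophoresis of 6-FAM-labelled fragments. Transiently transfected HepG2, 24 h exposure, endogenous TF activity on cis elements. Gain or loss of signal fitted relative to DMSO.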

Test [11] concerns the target human Peroxisome Proliferator-activated Receptor delta (PPARd), PPARD (gene 5467) (UniProt Q03181). Put plainly: ATG_PPARd_TRANS: Attagene TRANS-FACTORIAL HepG2 Assay for human Peroxisome Proliferator-activated Receptor delta (PPARd) (AID 2283002; active = hit-call score of the fitted dose curve at least 0.9, where 1 is the maximum). The essentials:
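Read-out is induced reporter mRNA, quantified by RT-PCR with fluorescent labelling and capillary electrophoresis after 24 h dosing. Cells are HepG2 transiently carrying multiple GAL4-UAS reporter units driven by exogenous NR-GAL4 chimeras; DMSO serves as baseline.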

The target in test [12] is Retinoic acid receptor alpha (Homo sapiens) (UniProt P10276). Put plainly: ATG_RARa_TRANS: Attagene TRANS-FACTORIAL HepG2 Assay for human Retinoic Acid Receptor alpha (RARa) (AID 2283005; active = hit-call score of the fitted dose curve at least 0.9, where 1 is the maximum). In a few lines: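 Reporter transcripts, measured by RT-PCR with fluorescent labeling and capillary electrophoresis after 24 h dosing, reflect activity of an exogenous human RARa–GAL4 fusion in transiently transfected HepG2. Fitted for increase relative to DMSO.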

Test [13] concerns the target human RAR-related Orphan Receptor beta (RORb), RORB (gene 6096) (UniProt Q92753). Kind of test: ATG_RORb_TRANS: Attagene TRANS-FACTORIAL HepG2 Assay for human RAR-related Orphan Receptor beta (RORb) (AID 2283010; active = hit-call score of the fitted dose curve at least 0.9, where 1 is the maximum). The essentials: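 HepG2 cells transiently transfected with GAL4-UAS reporter units expressing chimeric NR-Gal4 protein; reporter mRNA measured 24 h after dosing by RT-PCR, 6-FAM labelling and capillary electrophoresis. Gain-of-signal fitted relative to DMSO baseline.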

The target in test [14] is human Retinoic Acid Receptor gamma (RARg), RARG (gene 5916) (UniProt P13631). Put plainly: ATG_RARg_TRANS: Attagene TRANS-FACTORIAL HepG2 Assay for human Retinoic Acid Receptor gamma (RARg) (AID 2283009; active = hit-call score of the fitted dose curve at least 0.9, where 1 is the maximum). The essentials: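 HepG2 transiently transfected with GAL4-UAS reporter units and chimeric NR-Gal4 constructs; 24 h compound exposure. Reporter mRNA quantified by RT-PCR, FAM labeling, HpaI digestion and capillary electrophoresis; gain-of-signal versus DMSO.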

Test [15] in a line: BSK_3C_uPAR: BioMAP Diversity Plus: 3C Assay for Urokinase-type plasminogen activator receptor (uPAR) Biomarker Activity (AID 2282998). The conditions noted are these: BioMAP 3C HUVEC, uPAR biomarker ELISA; actives raise or lower the signal. In a few lines: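 HUVEC primary cells; 24 h post-dose; uPAR by ELISA; gain or loss of signal fitted bidirectionally vs DMSO baseline.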
(In general: An ELISA detects its analyte on a solid surface through an enzyme-linked reagent.)

Test [16] can be described thus: BSK_3C_VCAM1: BioMAP Diversity Plus: 3C Assay for Vascular cell adhesion molecule 1 (VCAM1) Biomarker Activity (AID 2282999). The conditions noted are these: BioMAP 3C HUVEC, VCAM1 ELISA, cytokine-stimulated; actives raise or lower the signal. The essentials:
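Endothelial cells from human umbilical vein are treated with test chemical. At 24 h, VCAM-1 is measured by ELISA, and responses in either direction are fitted relative to DMSO.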

The nature of test [17]: BSK_4H_Eotaxin3: BioMAP Diversity Plus: 4H Assay for Eotaxin 3 Biomarker Activity (AID 2283000).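 Note: CCL26 protein level quantified by ELISA in parallel with SRB cytotoxicity check.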 The conditions noted are these: primary human endothelial cells (HUVEC); actives raise or lower the signal. The essentials:
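Chemicals were added to human umbilical vein endothelium cultures, and Eotaxin-3 was quantified by ELISA at 24 h. Values were derived by bidirectional fitting with DMSO serving as negative control and activity baseline.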

Read-out in test [18]: Intercellular Adhesion Molecule 1 (ICAM1), ICAM1 (gene 3383)
Put plainly: BSK_3C_ICAM1: BioMAP Diversity Plus: 3C Assay for Intercellular Adhesion Molecule 1 (ICAM1) Biomarker Activity (AID 2283003). As to conditions: primary human endothelial cells (HUVEC); actives raise or lower the signal. The essentials:
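HUVEC primary cells stimulated under 3C conditions; ICAM1 measured by ELISA 24 h after compound dosing. Curves fitted bidirectionally against the DMSO baseline. Overt cytotoxicity checked by SRB staining of parallel cultures.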

A short description of test [19]: BSK_3C_Proliferation: Cell Proliferation Assessment in the BioMAP Diversity Plus: 3C Assay (AID 2283006). The conditions noted are these: primary human endothelial cells (HUVEC). In a few lines:
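Subconfluent HUVEC (3C system) cultured with chemical; relative cell number read at 48 h by sulforhodamine B total-protein staining (0.1% SRB after 10% TCA fixation, 560 nm). Bidirectional fit relative to DMSO.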

Sequence of Nuclear receptor subfamily 1 group I member 2 (Homo sapiens) (O75469 whole entry, looked up, the tested form may be a part): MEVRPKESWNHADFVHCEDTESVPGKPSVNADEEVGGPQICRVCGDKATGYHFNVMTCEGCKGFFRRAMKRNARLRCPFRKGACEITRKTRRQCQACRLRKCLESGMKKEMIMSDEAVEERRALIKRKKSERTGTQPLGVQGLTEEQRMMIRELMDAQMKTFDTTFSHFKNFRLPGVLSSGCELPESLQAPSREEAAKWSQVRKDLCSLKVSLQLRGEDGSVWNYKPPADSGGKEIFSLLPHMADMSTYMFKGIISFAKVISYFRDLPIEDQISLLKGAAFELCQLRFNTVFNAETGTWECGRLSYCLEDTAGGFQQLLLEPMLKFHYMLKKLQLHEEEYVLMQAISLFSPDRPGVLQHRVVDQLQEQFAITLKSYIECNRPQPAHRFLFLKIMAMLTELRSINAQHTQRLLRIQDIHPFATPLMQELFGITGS
Sequence of Peroxisome proliferator-activated receptor gamma (Homo sapiens) (P37231 whole entry, looked up, the tested form may be a part): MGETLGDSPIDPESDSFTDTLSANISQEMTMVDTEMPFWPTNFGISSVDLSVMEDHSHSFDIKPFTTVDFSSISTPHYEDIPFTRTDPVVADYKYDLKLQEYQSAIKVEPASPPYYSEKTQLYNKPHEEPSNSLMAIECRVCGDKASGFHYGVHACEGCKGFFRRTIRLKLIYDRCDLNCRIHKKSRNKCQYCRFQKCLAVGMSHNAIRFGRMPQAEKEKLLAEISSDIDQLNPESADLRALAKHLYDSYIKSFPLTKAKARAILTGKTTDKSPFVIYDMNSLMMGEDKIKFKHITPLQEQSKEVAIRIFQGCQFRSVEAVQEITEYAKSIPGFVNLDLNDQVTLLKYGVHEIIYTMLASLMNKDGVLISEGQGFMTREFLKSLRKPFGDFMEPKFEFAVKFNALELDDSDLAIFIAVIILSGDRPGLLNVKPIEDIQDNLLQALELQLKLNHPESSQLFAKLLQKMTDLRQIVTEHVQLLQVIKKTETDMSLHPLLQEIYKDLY
Sequence of human Peroxisome Proliferator-activated Receptor alpha (PPARa), PPARA (gene 5465) (Q07869 whole entry, looked up, the tested form may be a part): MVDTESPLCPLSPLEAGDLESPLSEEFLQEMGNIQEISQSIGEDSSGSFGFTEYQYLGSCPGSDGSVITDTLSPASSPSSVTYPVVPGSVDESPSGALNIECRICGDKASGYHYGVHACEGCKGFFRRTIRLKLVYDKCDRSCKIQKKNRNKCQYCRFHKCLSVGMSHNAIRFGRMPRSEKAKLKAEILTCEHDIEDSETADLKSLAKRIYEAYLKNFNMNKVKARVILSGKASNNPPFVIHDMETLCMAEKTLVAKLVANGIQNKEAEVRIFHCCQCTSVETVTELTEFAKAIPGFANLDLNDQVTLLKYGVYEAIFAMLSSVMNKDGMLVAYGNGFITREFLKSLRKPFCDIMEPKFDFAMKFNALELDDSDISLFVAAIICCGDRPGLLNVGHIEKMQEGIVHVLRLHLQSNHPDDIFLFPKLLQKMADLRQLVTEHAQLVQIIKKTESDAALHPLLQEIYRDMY
Sequence of human RAR-related Orphan Receptor gamma (RORg), RORC (gene 6097) (P51449 whole entry, looked up, the tested form may be a part): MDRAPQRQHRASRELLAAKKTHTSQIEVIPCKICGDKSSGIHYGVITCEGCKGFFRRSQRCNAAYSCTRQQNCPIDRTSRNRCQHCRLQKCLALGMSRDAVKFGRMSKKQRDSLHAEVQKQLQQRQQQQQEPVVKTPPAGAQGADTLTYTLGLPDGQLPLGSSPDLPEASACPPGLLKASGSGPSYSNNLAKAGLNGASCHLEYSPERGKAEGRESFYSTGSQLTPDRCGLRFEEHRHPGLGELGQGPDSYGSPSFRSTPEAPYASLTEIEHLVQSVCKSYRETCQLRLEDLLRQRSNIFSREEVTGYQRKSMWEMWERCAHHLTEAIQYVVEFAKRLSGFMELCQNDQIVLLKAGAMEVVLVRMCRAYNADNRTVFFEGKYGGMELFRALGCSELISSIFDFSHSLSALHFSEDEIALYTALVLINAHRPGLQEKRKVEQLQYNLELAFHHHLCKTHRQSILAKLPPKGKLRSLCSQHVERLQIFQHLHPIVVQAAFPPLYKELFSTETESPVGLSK
Sequence of human RAR-related Orphan Receptor beta (RORb), RORB (gene 6096) (Q92753 whole entry, looked up, the tested form may be a part): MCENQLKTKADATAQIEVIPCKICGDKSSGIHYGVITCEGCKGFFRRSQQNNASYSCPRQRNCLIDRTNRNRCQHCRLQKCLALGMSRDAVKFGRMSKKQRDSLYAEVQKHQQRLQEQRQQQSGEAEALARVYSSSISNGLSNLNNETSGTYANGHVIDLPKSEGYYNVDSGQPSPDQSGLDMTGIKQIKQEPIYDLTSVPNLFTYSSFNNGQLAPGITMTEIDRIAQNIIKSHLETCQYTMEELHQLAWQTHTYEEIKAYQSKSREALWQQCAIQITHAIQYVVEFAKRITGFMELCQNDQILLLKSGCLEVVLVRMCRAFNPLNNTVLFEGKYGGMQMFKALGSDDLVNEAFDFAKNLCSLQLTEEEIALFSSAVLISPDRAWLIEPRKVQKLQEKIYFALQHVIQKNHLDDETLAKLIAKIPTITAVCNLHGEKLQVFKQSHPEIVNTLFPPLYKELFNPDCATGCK
Sequence of Cellular tumor antigen p53 (Homo sapiens) (P04637 whole entry, looked up): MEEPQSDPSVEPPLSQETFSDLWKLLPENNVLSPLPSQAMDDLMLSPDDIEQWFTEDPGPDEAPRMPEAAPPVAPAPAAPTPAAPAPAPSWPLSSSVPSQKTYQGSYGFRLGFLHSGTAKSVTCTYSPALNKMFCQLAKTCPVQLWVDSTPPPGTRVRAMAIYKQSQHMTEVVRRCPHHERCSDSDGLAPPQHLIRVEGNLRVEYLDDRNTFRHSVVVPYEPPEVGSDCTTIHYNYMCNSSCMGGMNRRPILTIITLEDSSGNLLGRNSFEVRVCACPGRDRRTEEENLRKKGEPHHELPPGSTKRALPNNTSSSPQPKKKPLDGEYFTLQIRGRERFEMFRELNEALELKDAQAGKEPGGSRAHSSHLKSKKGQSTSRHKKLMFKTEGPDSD
Sequence of human Peroxisome Proliferator-activated Receptor delta (PPARd), PPARD (gene 5467) (Q03181 whole entry, looked up, the tested form may be a part): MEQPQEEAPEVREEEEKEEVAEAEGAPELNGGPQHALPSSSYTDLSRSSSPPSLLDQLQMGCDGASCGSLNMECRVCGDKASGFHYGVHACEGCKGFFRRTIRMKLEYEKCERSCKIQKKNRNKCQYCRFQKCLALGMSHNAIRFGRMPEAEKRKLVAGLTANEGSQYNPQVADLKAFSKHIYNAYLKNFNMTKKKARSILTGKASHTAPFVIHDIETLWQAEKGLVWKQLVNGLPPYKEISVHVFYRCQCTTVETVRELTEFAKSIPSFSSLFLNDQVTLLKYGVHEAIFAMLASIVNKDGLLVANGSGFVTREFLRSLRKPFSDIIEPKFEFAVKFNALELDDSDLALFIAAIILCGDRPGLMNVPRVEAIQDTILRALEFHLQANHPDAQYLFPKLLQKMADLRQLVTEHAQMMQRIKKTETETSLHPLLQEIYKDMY
Sequence of human Retinoic Acid Receptor gamma (RARg), RARG (gene 5916) (P13631 whole entry, looked up, the tested form may be a part): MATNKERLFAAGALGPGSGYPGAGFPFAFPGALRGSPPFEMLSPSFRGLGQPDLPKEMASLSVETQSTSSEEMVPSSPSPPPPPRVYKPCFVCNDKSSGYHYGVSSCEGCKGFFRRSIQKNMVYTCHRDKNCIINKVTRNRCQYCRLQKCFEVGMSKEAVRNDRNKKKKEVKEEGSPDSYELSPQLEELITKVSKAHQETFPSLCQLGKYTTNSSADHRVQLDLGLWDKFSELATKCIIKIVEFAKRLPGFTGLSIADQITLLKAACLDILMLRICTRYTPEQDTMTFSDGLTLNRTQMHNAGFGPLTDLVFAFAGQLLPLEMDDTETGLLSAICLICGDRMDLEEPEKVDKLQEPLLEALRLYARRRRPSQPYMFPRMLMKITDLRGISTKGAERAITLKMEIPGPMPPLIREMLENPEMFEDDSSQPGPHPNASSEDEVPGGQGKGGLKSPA
Sequence of Retinoic acid receptor alpha (Homo sapiens) (P10276 whole entry, looked up, the tested form may be a part): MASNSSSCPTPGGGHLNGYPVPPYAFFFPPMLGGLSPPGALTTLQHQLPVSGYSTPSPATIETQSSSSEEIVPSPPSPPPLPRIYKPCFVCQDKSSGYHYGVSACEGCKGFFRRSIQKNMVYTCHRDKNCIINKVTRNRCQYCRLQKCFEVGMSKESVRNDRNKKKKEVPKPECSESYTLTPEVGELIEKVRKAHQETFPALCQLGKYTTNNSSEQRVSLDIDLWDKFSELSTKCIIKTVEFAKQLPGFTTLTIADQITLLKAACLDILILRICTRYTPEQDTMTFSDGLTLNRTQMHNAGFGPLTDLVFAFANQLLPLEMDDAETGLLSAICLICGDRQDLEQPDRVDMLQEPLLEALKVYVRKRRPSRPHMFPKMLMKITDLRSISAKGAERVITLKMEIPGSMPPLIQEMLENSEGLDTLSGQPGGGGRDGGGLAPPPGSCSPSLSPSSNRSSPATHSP
Sequence of Myc proto-oncogene protein (Homo sapiens) (P01106 whole entry, looked up, the tested form may be a part): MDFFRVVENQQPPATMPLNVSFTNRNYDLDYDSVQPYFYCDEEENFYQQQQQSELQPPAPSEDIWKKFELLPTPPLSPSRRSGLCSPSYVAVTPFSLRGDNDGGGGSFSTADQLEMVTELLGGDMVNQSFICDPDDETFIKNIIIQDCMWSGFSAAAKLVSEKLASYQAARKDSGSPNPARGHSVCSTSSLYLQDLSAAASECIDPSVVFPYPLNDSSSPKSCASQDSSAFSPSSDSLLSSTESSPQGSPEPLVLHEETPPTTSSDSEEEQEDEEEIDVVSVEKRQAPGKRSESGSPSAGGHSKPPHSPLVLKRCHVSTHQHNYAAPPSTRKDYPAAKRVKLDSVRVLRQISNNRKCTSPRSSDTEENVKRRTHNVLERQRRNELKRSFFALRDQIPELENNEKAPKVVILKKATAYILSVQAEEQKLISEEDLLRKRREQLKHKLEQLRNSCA

In the case of `O=C(O)CCSCCC(=O)O`, the outcome in test [1], in test [2], in test [3], in test [4], in test [5] and in [6] was inactive. For the same compound, the call in test [7] and in [8] was inactive.
With `C=C(C)C(=O)OCc1ccccc1`, the compound was called inactive in test [1], in test [9], in test [3], in test [10], in test [5] and in test [11]. The result in test [6] and in test [7] was inactive.
In the case of `CC1(C)OC[C@@H]2O[C@@]3(C(=O)O)OC(C)(C)O[C@H]3[C@@H]2O1`, the compound was called inactive in test [1], in test [9], in [3], in test [10], in test [12] and in test [7]. In addition, the call in test [8] was inactive.
With `CC1(C)[C@H]2CC[C@]1(C)[C@H](O)C2`, the call in test [1], in test [3], in [10], in test [4], in [11] and in [7] was inactive. Further, the outcome in test [13] was inactive.
For the compound `OCCCCCO`, the compound was classed as inactive in test [1], in test [3], in [10], in test [4], in test [11] and in [7].
For the compound `C=C(C)C(=O)Nc1ccc(Cl)c(Cl)c1`, the outcome in [1], in [9], in [4], in test [5] and in test [13] was inactive. Moreover, the concentration at half-maximal activity (AC50) in test [3] is 13.6 µM (active); in test [10], 26.5 µM (active); in test [6] it was 18.4 µM (active); in test [7], 7.08 µM (active).
For the compound `CO[Si](C)(OC)c1ccccc1`, the outcome in test [1], in [10], in test [4], in test [11] and in test [13] was inactive. Moreover, the half-maximal activity concentration (AC50) was 16.2 µM (active) in [3] and 2.73 µM (active) in [7].
As for `O=C(O)CCCCCCCC(=O)O`, the outcome in [1], in [9], in [3], in test [10], in test [4] and in test [5] was inactive. Further, the compound was called inactive in test [12] and in test [14].
Turning to `Nc1cc([N+](=O)[O-])ccc1Cl`, the result in [1], in test [9], in test [4], in [15], in test [16] and in [17] was inactive. Moreover, the outcome in test [5], in [18], in test [19], in test [7] and in [8] was inactive. Further, the AC50 in test [3] was 62.5 µM (active); in test [6], 49.8 µM (active).
For `CN(C)C(=N)N=C(N)N`, the result in test [1], in test [9], in [3], in test [4], in [11] and in [7] was inactive. Further, the outcome in test [14] was inactive.
